Among the data in PubChem BioAssay (EPA / NIEHS) are outcome and AC50 values, retold here.

For orientation: AC50 means the midpoint of the concentration-response curve, whichever way the signal moves.

Molecules are shown by their SMILES. Results filed as inconclusive are left out. The source made the active and inactive calls. How the source made its calls: active means hit-call score of the fitted dose curve at least 0.9, where 1 is the maximum; inconclusive means response in the unintended direction; inactive means score below 0.9.

In assay [1] the target is human Ephrin type-A Receptor 1 (EphA1), EPHA1 (gene 2041) (UniProt P21709). Nature of the assay: NVS_ENZ_hEphA1: NovaScreen (NVS) Enzymatic Assay for human Ephrin type-A Receptor 1 (EphA1) (AID 2283158).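 Further: activity is signal loss versus DMSO meaning EphA1 kinase inhibition.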 In short, it runs like this:
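Cell-free kinase activity with recombinant protein, 1 hour after dosing; product separated by electrophoretic mobility shift, fluorescence read. Primary screen at 25 uM in duplicate; hits run as concentration-response up to 50 uM, relative to DMSO.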

Assay [2] deals with Cytochrome P450 2C19 (Homo sapiens) (UniProt P33261). Nature of the assay: NVS_ADME_hCYP2C19: NovaScreen (NVS) CYP450-related Enzyme Activity (ADME) Assay for human CYP2C19 (AID 2283113).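 On AC50: potency for inhibition seen as loss of fluorescent signal.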 In short, it runs like this:
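Cell-free recombinant human CYP2C19 from insect cells, fluorescent substrate; activity read by fluorescence intensity 1 h after dosing. Primary screen in duplicate at 10 uM; actives retested in concentration series. Signal loss versus acetonitrile negative control.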

The target of assay [3] is human Dual Specificity Protein Phosphatase 3 (DUSP3), DUSP3 (gene 1845) (UniProt P51452). Nature of the assay: NVS_ENZ_hDUSP3: NovaScreen (NVS) Enzymatic Assay for human Dual Specificity Protein Phosphatase 3 (DUSP3) (AID 2283152).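 Further: phosphatase activity of recombinant human DUSP3 on a fluorogenic substrate without cells.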 In outline:
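Cell-free assay with recombinant human DUSP3 and fluorogenic substrate, read by fluorescence intensity. Primary screen ran duplicate at 25 uM; actives followed up in concentration series; loss of signal versus DMSO scored.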

For assay [4], the target named is human Beta-secretase (BACE), BACE1 (gene 23621) (UniProt P56817). The assay can be described thus: NVS_ENZ_hBACE: NovaScreen (NVS) Enzymatic Assay for human Beta-secretase (BACE) (AID 2283140).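 Further: hits are inhibitors that reduce fluorescent substrate signal versus DMSO.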 In short, it runs like this: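 Compounds were first tested in duplicate at 25 uM, then actives in concentration series, against recombinant BACE1 from SF9 cells. Enzyme activity was measured by fluorescence intensity 1 hour after dosing, with DMSO as negative control.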
Chain of human Beta-secretase (BACE), BACE1 (gene 23621) (P56817 whole entry, looked up): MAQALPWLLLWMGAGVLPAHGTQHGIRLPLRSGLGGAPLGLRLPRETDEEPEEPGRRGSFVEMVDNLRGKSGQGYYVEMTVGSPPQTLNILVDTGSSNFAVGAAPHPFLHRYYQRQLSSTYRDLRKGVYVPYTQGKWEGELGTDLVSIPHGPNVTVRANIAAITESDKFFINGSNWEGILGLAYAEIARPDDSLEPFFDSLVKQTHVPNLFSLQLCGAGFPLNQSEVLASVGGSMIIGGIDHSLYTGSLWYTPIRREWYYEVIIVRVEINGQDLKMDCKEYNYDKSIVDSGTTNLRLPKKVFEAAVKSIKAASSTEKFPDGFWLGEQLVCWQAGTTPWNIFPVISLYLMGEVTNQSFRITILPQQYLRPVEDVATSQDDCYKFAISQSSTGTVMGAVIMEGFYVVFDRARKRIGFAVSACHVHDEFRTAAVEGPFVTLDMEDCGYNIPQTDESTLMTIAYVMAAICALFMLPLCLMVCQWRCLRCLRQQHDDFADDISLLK

Assay [5] concerns the target human Elastase, ELANE (gene 1991) (UniProt P08246). Nature of the assay: NVS_ENZ_hElastase: NovaScreen (NVS) Enzymatic Assay for human Elastase (AID 2283153). In short, it runs like this: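 Cell-free elastase from human neutrophils, 1.5 h after dosing, activity read by absorbance. Primary screen in duplicate at 25 uM; hits (e.g., 30% inhibition) rerun in singleton concentration-response up to 50 uM, fitted versus DMSO.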

Assay [6] has as its target human Esterase Plasma (ES), BCHE (gene 590) (UniProt P06276). The assay can be described thus: NVS_ENZ_hES: NovaScreen (NVS) Enzymatic Assay for human Esterase Plasma (ES) (AID 2283157). In outline:
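Cell-free enzyme assay using esterase extracted from human plasma; colorimetric absorbance read 0.25 hour after dosing. Single-concentration duplicate screen at 25 uM, then concentration-response up to 50 uM; loss of signal scored against DMSO baseline.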

For assay [7], the target named is human Casein Kinase 1-delta (CK1D), CSNK1D (gene 1453) (UniProt P48730). Nature of the assay: NVS_ENZ_hCK1D: NovaScreen (NVS) Enzymatic Assay for human Casein Kinase 1-delta (CK1D) (AID 2283148). In short, it runs like this:
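Recombinant human CK1-delta, cell-free; fluorescent substrate with electrophoretic mobility-shift separation of product, read 1 h after dosing. Single 25 uM duplicate screen, then concentration-response up to 50 uM; loss of signal vs DMSO.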

Assay [8] deals with human FYN Proto-Oncogene, Src family Tyrosine Kinase (Fyn), FYN (gene 2534) (UniProt P06241). Nature of the assay: NVS_ENZ_hFyn: NovaScreen (NVS) Enzymatic Assay for human FYN Proto-Oncogene, Src family Tyrosine Kinase (Fyn) (AID 2283161). In outline:
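Recombinant enzyme with fluorescent substrate, product separated by electrophoretic mobility shift; read 1 h after dosing. Duplicate 25 uM single-point screen, actives retested in concentration series; loss of signal vs DMSO.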

In assay [9] the target is human Caspase 5 (CASP5), CASP5 (gene 838) (UniProt P51878). The assay can be described thus: NVS_ENZ_hCASP5: NovaScreen (NVS) Enzymatic Assay for human Caspase 5 (CASP5) (AID 2283137). In outline: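 E. coli-derived enzyme, cell-free, 2 h incubation, fluorescence intensity. 25 uM duplicate single-point; hits → concentration series to 50 uM. DMSO baseline, positive/negative controls on every plate.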
Chain of human Caspase 5 (CASP5), CASP5 (gene 838) (P51878 whole entry, looked up): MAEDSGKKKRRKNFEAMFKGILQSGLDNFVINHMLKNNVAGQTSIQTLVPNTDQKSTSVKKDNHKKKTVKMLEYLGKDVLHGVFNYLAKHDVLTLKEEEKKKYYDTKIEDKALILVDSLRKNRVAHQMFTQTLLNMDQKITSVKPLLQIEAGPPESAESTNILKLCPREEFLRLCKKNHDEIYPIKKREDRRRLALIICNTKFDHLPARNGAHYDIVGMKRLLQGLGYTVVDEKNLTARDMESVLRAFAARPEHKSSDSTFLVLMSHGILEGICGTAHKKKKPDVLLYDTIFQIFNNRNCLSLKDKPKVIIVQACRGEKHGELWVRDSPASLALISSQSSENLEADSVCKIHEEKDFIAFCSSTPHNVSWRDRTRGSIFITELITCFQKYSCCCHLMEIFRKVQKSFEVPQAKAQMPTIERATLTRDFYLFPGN

Assay [10] has as its target human Caspase 8 (CASP8), CASP8 (gene 841) (UniProt Q14790). The assay can be described thus: NVS_ENZ_hCASP8: NovaScreen (NVS) Enzymatic Assay for human Caspase 8 (CASP8) (AID 2283146). In short, it runs like this:
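E. coli-expressed enzyme was used in a cell-free fluorogenic substrate assay read 1 h after dosing. Loss of signal was scored relative to DMSO, and the primary screen was run in duplicate at 25 uM.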

In assay [11] the target is human AKT serine/threonine Kinase 1 (AKT1), AKT1 (gene 207) (UniProt P31749). Nature of the assay: NVS_ENZ_hAKT1: NovaScreen (NVS) Enzymatic Assay for human AKT serine/threonine Kinase 1 (AKT1) (AID 2283138). In outline: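 Recombinant AKT1, specific substrate, cell-free; 1 h; fluorescence intensity/electrophoretic mobility shift. Duplicate single-point 25 uM, then singleton CRC max 50 uM. DMSO = negative control/baseline; signal loss = inhibition.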
Chain of human AKT serine/threonine Kinase 1 (AKT1), AKT1 (gene 207) (P31749 whole entry, looked up): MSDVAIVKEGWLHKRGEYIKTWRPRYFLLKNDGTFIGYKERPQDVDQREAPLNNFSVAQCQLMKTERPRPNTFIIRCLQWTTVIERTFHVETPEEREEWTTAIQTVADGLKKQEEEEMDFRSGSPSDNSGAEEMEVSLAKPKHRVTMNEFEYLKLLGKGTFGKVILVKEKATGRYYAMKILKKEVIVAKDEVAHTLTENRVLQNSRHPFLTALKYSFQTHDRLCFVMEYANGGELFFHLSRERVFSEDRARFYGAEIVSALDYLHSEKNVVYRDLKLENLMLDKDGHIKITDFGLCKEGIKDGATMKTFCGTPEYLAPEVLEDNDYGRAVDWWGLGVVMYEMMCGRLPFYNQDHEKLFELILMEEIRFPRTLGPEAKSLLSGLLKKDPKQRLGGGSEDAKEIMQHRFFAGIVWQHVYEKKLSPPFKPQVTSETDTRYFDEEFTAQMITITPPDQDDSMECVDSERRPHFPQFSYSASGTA

Assay [12] concerns the target human AKT serine/threonine Kinase 2 (AKT2), AKT2 (gene 208) (UniProt P31751). The assay can be described thus: NVS_ENZ_hAKT2: NovaScreen (NVS) Enzymatic Assay for human AKT serine/threonine Kinase 2 (AKT2) (AID 2283141). In outline:
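Cell-free fluorescence/electrophoretic mobility shift readout of recombinant human AKT2 activity, 1 h after chemical dosing. Duplicate primary screen at 25 uM, then singleton concentration-response up to 50 uM; loss of signal versus DMSO baseline.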

The target of assay [13] is human Colony Stimulating Factor 1 Receptor (CSF1R), CSF1R (gene 1436) (UniProt P07333). The assay can be described thus: NVS_ENZ_hCSF1R: NovaScreen (NVS) Enzymatic Assay for human Colony Stimulating Factor 1 Receptor (CSF1R) (AID 2283150). In short, it runs like this:
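Cell-free recombinant human CSF1R kinase with fluorescent substrate, product separated by electrophoretic mobility shift; read 1 h after dosing. Primary screen at 25 uM in duplicate, actives then in concentration-response up to 50 uM, relative to DMSO.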

Chain of human Dual Specificity Protein Phosphatase 3 (DUSP3), DUSP3 (gene 1845) (P51452 whole entry, looked up): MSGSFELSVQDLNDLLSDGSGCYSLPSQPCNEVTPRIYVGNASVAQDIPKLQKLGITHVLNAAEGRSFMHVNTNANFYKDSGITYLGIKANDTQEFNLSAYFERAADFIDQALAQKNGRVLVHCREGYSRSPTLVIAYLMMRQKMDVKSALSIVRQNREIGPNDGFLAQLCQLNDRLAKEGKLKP
Chain of human Casein Kinase 1-delta (CK1D), CSNK1D (gene 1453) (P48730 whole entry, looked up): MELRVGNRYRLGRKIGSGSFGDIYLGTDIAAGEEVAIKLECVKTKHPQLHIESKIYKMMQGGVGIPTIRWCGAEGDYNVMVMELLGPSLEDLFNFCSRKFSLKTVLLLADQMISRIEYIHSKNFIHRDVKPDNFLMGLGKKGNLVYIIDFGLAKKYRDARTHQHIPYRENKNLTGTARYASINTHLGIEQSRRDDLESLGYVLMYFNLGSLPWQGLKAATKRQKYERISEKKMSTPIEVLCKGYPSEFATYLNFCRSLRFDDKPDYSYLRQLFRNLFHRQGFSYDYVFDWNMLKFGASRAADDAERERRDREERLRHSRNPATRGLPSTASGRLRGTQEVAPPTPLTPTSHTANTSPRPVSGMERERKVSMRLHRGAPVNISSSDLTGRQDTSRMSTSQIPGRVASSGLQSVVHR
Chain of human Elastase, ELANE (gene 1991) (P08246 whole entry, looked up): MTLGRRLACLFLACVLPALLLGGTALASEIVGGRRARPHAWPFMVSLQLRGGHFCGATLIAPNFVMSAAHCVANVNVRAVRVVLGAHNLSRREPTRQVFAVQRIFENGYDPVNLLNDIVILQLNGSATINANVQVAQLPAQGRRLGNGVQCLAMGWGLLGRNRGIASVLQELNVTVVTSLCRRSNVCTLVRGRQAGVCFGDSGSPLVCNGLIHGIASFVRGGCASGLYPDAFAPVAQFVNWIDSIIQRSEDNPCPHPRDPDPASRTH
Chain of human FYN Proto-Oncogene, Src family Tyrosine Kinase (Fyn), FYN (gene 2534) (P06241 whole entry, looked up): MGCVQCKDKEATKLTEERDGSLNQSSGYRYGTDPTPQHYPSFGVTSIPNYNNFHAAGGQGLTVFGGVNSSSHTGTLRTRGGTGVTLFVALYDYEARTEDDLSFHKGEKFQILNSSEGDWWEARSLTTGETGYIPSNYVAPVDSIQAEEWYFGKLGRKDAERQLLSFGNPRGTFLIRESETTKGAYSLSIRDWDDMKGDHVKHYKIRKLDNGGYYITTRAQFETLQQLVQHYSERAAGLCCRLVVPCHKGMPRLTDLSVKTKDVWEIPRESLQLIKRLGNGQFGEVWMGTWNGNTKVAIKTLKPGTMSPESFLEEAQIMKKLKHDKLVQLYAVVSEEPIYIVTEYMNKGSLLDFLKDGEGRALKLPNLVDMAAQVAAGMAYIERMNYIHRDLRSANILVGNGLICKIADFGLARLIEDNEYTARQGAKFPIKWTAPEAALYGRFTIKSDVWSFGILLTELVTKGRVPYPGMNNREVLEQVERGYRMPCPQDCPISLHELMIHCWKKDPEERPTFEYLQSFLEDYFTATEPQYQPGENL
Chain of human Esterase Plasma (ES), BCHE (gene 590) (P06276 whole entry, looked up): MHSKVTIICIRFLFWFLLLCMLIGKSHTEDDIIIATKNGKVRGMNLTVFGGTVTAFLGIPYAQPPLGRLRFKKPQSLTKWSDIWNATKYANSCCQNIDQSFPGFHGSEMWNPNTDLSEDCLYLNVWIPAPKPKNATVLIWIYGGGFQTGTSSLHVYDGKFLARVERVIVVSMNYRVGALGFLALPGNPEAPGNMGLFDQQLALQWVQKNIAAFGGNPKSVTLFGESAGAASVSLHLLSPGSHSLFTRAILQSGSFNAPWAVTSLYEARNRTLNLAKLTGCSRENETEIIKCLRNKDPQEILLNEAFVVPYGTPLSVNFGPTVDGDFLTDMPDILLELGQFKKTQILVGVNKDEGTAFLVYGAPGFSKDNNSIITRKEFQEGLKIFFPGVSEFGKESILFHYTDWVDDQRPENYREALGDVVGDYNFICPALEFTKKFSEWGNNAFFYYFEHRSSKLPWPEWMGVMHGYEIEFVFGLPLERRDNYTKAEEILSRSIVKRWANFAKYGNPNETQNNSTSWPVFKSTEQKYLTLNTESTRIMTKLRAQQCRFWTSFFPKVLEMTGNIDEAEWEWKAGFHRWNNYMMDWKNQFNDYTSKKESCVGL
Chain of human Ephrin type-A Receptor 1 (EphA1), EPHA1 (gene 2041) (P21709 whole entry, looked up): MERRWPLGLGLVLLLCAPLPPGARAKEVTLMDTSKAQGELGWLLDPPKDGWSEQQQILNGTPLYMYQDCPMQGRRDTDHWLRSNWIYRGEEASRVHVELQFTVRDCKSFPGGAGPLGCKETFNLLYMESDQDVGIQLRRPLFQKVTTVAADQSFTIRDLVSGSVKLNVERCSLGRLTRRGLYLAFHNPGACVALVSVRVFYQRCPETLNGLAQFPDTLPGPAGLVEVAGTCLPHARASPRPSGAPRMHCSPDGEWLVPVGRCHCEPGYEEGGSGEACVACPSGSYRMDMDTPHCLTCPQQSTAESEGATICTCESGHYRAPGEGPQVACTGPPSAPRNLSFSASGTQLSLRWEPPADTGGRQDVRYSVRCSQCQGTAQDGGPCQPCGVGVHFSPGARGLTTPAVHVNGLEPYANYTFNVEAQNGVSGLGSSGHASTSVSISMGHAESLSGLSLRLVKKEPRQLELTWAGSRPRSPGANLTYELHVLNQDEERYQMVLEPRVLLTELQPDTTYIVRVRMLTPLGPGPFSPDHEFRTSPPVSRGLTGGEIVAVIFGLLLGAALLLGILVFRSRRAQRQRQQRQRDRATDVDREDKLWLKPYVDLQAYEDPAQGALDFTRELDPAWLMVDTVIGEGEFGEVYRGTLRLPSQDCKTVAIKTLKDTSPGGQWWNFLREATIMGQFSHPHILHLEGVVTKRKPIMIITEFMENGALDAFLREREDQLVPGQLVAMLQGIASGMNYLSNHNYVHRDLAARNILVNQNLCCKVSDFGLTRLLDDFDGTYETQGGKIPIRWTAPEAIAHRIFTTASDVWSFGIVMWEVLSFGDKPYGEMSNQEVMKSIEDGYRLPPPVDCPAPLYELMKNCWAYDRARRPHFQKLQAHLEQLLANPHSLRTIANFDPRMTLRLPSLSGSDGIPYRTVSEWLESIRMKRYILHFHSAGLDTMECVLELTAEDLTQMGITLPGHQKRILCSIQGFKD
Chain of human Caspase 8 (CASP8), CASP8 (gene 841) (Q14790 whole entry, looked up): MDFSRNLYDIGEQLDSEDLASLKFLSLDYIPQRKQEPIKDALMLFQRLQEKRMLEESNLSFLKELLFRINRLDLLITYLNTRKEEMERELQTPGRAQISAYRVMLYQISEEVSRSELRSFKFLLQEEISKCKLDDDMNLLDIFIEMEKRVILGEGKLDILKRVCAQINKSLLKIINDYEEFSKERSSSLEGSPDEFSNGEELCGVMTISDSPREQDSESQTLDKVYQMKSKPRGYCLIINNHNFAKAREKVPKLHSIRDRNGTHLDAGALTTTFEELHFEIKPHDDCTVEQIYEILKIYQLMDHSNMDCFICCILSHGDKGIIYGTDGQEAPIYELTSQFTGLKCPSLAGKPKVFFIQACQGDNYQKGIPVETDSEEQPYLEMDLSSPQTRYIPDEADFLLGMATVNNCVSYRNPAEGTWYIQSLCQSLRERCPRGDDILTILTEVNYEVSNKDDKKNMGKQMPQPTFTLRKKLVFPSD

In the case of `COCC(C)O` (stereo not given), in assay [1], the outcome was inactive.

On to `ClC1=C(Cl)C(Cl)(Cl)C(Cl)=C1Cl`, for which the compound was called inactive in assay [2] and in assay [1]. In [3], the AC50 is 16.3 µM (active).

Regarding `c1ccc2c(c1)Cc1ccccc1-2`, in assay [4], the compound was classed as inactive.

For `CCCCCCCCCCCCCCCS(=O)(=O)Oc1ccccc1`, the AC50 in assay [2] is 5 µM (active). Further, the compound was called inactive in assay [3] and in assay [5].

Consider `OC1CCC(C2CCCCC2)CC1` (stereo not given), for which the compound was classed as inactive in [6].

With `CCN(CC)CCNc1ccc(CNC=O)c2sc3ccc(OC)cc3c(=O)c12`, the AC50 in [7] is 6.5 µM (active); in [6], 0.751 µM (active); in assay [8] it was 2.1 µM (active).

In the case of `CCCCC(CC)COC(=O)CCCCC(=O)OCC(CC)CCCC` (stereo not given), the result in assay [3] was inactive.

Regarding `COC(=O)CCCCC(=O)OC`, the call in [4] was inactive.

Consider `c1ccc2cc3c(ccc4ccccc43)cc2c1`, for which the compound was classed as inactive in [9] and in assay [10]. Besides, the AC50 in assay [5] is 46.9 µM (active).

As for `O=c1c(-c2ccc(O)cc2)coc2cc(O)ccc12`, the call in assay [7] was inactive.

In the case of `CC(C)(C)CC(C)(C)c1ccc(O)c(-n2nc3ccccc3n2)c1`, the AC50 in assay [3] is 10.6 µM (active).

With `CCCCCCCCOC(=O)CCCCCCCCC(=O)OCCCCCCCC`, the compound was called inactive in assay [11] and in [3].

Turning to `CCCCCCCC(=O)O`, the result in assay [8] was inactive.

As to `N#C[C@@H]1CC(F)(F)CN1C(=O)CNC1CC2CCC(C1)N2c1ncccn1` (stereo not given in full), the compound was classed as inactive in assay [11], in assay [12] and in assay [13].
